Compounds with a hit are over-represented: about 2.9% of the library has one in this group of screens.
MEKK2wt PB1 HTS: raises or lowers MEK5 binding to wildtype human MEKK2 PB1 domain. Q9Y2U5. binding response (% of control), % at 10 µM. AID 1531. bead flow cytometry, Alexa488-MEK5 binding to MEKK2 WT; actives lie on both sides. 290,000 compounds, 1.1% hits; in the data active means binding response below about 67% or above about 130%
MEKK3 PB1 HTS: MEKK3-MEK5 PB1 interaction, increase or decrease | binding response (% of control), % at 10 µM | AID 1529 | bead-based flow cytometry, Alexa488-MEK5 binding to MEKK3; actives lie on both sides; 0 = blocked by unlabeled MEK5, 100 = vehicle | 290,000 compounds, 1.4% hits;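 active means binding response more than 3 SD above or below the average of its plate-row segment, actives on both sides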;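 further: Alexa488 bead fluorescence after subtracting the streptavidin-only scavenger bead signal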
Target sequence (Q99759 whole entry, looked up): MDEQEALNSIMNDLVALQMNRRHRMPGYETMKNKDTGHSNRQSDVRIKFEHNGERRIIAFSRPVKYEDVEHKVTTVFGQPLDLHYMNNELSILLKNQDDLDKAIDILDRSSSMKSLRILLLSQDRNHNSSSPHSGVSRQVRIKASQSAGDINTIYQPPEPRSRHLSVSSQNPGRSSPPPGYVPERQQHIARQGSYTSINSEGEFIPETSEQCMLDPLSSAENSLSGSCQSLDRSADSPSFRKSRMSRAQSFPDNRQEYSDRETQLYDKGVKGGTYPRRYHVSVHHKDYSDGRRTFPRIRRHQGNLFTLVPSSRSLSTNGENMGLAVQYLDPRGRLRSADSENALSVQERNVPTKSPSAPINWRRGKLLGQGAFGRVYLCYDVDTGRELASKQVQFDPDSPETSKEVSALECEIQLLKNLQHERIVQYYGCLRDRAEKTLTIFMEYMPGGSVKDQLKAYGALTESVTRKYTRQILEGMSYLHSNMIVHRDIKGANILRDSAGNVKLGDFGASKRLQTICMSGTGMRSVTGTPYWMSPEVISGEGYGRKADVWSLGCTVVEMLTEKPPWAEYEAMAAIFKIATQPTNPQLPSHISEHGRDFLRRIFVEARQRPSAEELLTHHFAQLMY
CRFR2-BP ag: agonists of human CRF-binding protein/CRF-R2 receptor complex. HEK293 CRF-R2/CRF-BP, calcium dye fluorescence (FLIPR); percent of saturating CRF peptide response. activation, % at 13.2 µM. 350,000 compounds, 0.46% hits;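 active means activation of at least 50%, plus an integration ratio under a set limit after plate pattern correction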;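 further: plate controls were neutral control wells without compound for no effect and CRF at EC100 for full effect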
ABCB6 inh MLPCN: blocks the human ABCB6 transporter. K562-ABCB6 porphyrin accumulation, flow cytometry, 1 h; hits give low values. fluorescence ratio to DMSO, % at 10 µM. 360,000 compounds, 0.19% hits. AID 602162;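 active means fluorescence ratio to DMSO below 75%, the collection mean minus 3 SD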;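 further: signal is porphyrin accumulated inside mitochondria; 100% equals median channel fluorescence of DMSO control wells; lower ratio means ABCB6 inhibition with less porphyrin fluorescence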
MEKK2mut PB1 HTS: signal of MEK5 binding to mutant human MEKK2 PB1 domain. percent response, % at 10 µM. bead flow cytometry, Alexa488-MEK5 binding to MEKK2 mutant. 290,000 compounds, 0.35% hits. AID 1530; in the data active means percent response above about 24%, passing the limit was not always enough
CRFBP-R2 block: antagonists of CRF-binding protein/CRF-R2 receptor complex; inhibition, % at 11.8 µM; HEK293 CRF-R2/CRF-BP, CRF-induced calcium fluorescence; AID 588475; 350,000 compounds, 0.59% hits;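 active means inhibition of the ligand-induced calcium signal above about 50% at the single tested concentration, limit read from the data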
Numbers without * were called inactive; [ ] = remark or other dose.

What do the screens show for `O=C1/C(=C/c2ccc(O)c(O)c2)Oc2cc(O)ccc21`?
MEKK2wt PB1 HTS: 107; MEKK3 PB1 HTS: 105; CRFR2-BP ag: 24; ABCB6 inh MLPCN: 252; MEKK2mut PB1 HTS: 9; CRFBP-R2 block: -51

How did CC(NC(=O)NC1CCCCC1)C(c1cccs1)N1CCN(Cc2ccccc2)CC1 (stereo not drawn) do in these assays?
MEKK2wt PB1 HTS: 99; MEKK3 PB1 HTS: 99; CRFR2-BP ag: -1; ABCB6 inh MLPCN: 87; MEKK2mut PB1 HTS: -3; CRFBP-R2 block: -28

What do the screens show for `Cc1ccc(C)c(C(C)NC(=O)c2ccccc2Br)c1` (stereo not drawn)?
MEKK2wt PB1 HTS: 95; MEKK3 PB1 HTS: 97; CRFR2-BP ag: -1; ABCB6 inh MLPCN: 97; MEKK2mut PB1 HTS: 0; CRFBP-R2 block: 64*

What do the screens show for `Cc1cccc(-c2ccc3c(c2)C2CC3CCN2)c1` (stereo not drawn)?
CRFR2-BP ag: 0; ABCB6 inh MLPCN: 108; CRFBP-R2 block: -8

What do the screens show for `CC1CCN(C(=O)CN2C(=O)NC(C)(c3ccc4ccccc4c3)C2=O)CC1` (stereo not drawn)?
CRFR2-BP ag: -4; ABCB6 inh MLPCN: 98; CRFBP-R2 block: -10

Results for CCOc1ccc(CCNC(=O)c2cccc(NC3=NC4CS(=O)(=O)CC4S3)c2)cc1OCC (stereo not drawn) ?
MEKK2wt PB1 HTS: 110; MEKK3 PB1 HTS: 102; CRFR2-BP ag: -6; ABCB6 inh MLPCN: 96; MEKK2mut PB1 HTS: 10; CRFBP-R2 block: 50*

Results for Cc1ccc(C2(c3ccccc3)NC(=O)N(CC(=O)NC3CCS(=O)(=O)C3)C2=O)cc1C (stereo not drawn) ?
CRFR2-BP ag: 2; ABCB6 inh MLPCN: 100; CRFBP-R2 block: -1

How did Nc1nn(-c2ccccc2)c(N)c1N=Nc1ccccc1F do in these assays?
MEKK2wt PB1 HTS: 102; MEKK3 PB1 HTS: 129*; CRFR2-BP ag: 0; ABCB6 inh MLPCN: 97; MEKK2mut PB1 HTS: 0; CRFBP-R2 block: -53

Results for O=C(Nc1ccc(Nc2ccncc2)cc1)c1ccc(Nc2ccnc3ccc([N+](=O)[O-])cc23)cc1[N+](=O)[O-] ?
MEKK2wt PB1 HTS: 28*[inhibitor]; MEKK3 PB1 HTS: 13*[inhibitor]; CRFR2-BP ag: 1; ABCB6 inh MLPCN: 100; MEKK2mut PB1 HTS: -49; CRFBP-R2 block: 5

How did Cc1ccc2oc(=O)c3cc(C(=O)NCCCN4CCCC(C)C4)sc3c2c1 (stereo not drawn) do in these assays?
MEKK2wt PB1 HTS: 136*; MEKK3 PB1 HTS: 105; CRFR2-BP ag: -2; ABCB6 inh MLPCN: 109; MEKK2mut PB1 HTS: 16; CRFBP-R2 block: 8

What do the screens show for `O=C(CNS(=O)(=O)c1cccs1)NCCc1ccc(Cl)cc1`?
MEKK2wt PB1 HTS: 100; MEKK3 PB1 HTS: 102; CRFR2-BP ag: -2; ABCB6 inh MLPCN: 95; MEKK2mut PB1 HTS: 6; CRFBP-R2 block: 56*

What do the screens show for `CCOC(=O)Cc1csc(NC(=O)CSc2nnc(-c3ccc(NS(=O)(=O)CC)cc3)o2)n1`?
MEKK2wt PB1 HTS: 105; MEKK3 PB1 HTS: 99; CRFR2-BP ag: -1; ABCB6 inh MLPCN: 99; MEKK2mut PB1 HTS: 3; CRFBP-R2 block: -7

How did O=C(COc1ccc([N+](=O)[O-])cc1Cl)N(C1CCCCC1)C1CCS(=O)(=O)C1 (stereo not drawn) do in these assays?
CRFR2-BP ag: 8; ABCB6 inh MLPCN: 97; CRFBP-R2 block: -6

How did COc1ccc(NC(=O)CN(C)C(=O)CSc2ccc3c(c2)OCCO3)cc1 do in these assays?
MEKK2wt PB1 HTS: 113; MEKK3 PB1 HTS: 103; CRFR2-BP ag: 181*; ABCB6 inh MLPCN: 105; MEKK2mut PB1 HTS: 9; CRFBP-R2 block: -131

Results for O=C(/C=C/c1ccccc1)NC(NC(=S)Nc1cccc(Cl)c1)C(Cl)(Cl)Cl (stereo not drawn) ?
MEKK2wt PB1 HTS: 108; MEKK3 PB1 HTS: 110; CRFR2-BP ag: 0; ABCB6 inh MLPCN: 110; MEKK2mut PB1 HTS: 4; CRFBP-R2 block: 10

Results for Cc1[nH]c2ccccc2c1/C=N/Nc1ccc(F)cc1F ?
MEKK2wt PB1 HTS: 0.0*; MEKK3 PB1 HTS: 131; MEKK2mut PB1 HTS: 6

Bioassay records (PubChem)
